The panel holds about 79,000 compounds, 15% with a hit somewhere; the sample as a whole holds those more often. A number with no mark means an inactive call. Active and inactive are the calls of the source. Rule as the data show it: active = growth inhibition above about 70%; inactive = the rest.

Test [1] in a line: NCI Yeast Anticancer Drug Screen. Data for the rad50 strain (AID 155).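 Also: 0% = growth of vehicle-only cultures of the same strain.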 The conditions noted are these: S. cerevisiae rad50 strain growth inhibition; at 50.0 µM; stronger effect = higher value. The gist of the method:
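Readout: growth inhibition relative to vehicle-treated cultures. Compound exposure was carried out in a genetically defined yeast strain deficient in DNA damage repair.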

Test [2] in a line: NCI Yeast Anticancer Drug Screen. Data for the mec2-1 strain (AID 157). The settings on record: S. cerevisiae mec2-1 strain, at 50.0 µM, stronger effect = higher value. An outline of the steps:
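Vehicle-treated cultures served as reference for growth inhibition of compound-exposed mec2-1 yeast.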

Test [3] is described as follows: NCI Yeast Anticancer Drug Screen. Data for the sgs1 mgt1 strain (AID 161).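 Also: 0% = growth of cultures given vehicle only.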 The conditions noted are these: S. cerevisiae sgs1 mgt1 strain, at 50.0 µM, stronger effect = higher value. An outline of the steps:
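Mutant yeast exposed to compound; growth scored against vehicle-only wells.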

Test [4] can be described thus: NCI Yeast Anticancer Drug Screen. Data for the cln2 rad14 strain (AID 165).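 Also: 0% = growth equal to vehicle treated cultures.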 The settings on record: S. cerevisiae cln2 rad14 strain, at 50.0 µM, stronger effect = higher value. The gist of the method:
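Each compound was tested on cln2 rad14 yeast. Inhibition of growth was calculated against vehicle-exposed controls.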

Test [5] in a line: NCI Yeast Anticancer Drug Screen. Data for the bub3 strain (AID 167). The settings on record: S. cerevisiae bub3 mutant strain, at 50.0 µM, stronger effect = higher value. The gist of the method:
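Readout: yeast growth inhibition, expressed relative to vehicle-only wells. The test organism is a mutant strain from a panel with lesions in DNA repair or checkpoint genes.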

Test [6] in a line: NCI Yeast Anticancer Drug Screen. Data for the mlh1 rad18 strain (AID 175). The conditions noted are these: S. cerevisiae mlh1 rad18 strain growth inhibition; at 50.0 µM; stronger effect = higher value. An outline of the steps:
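Vehicle-treated cultures served as the reference for growth inhibition in a yeast strain carrying DNA damage repair alterations exposed to each compound.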

For the compound `O=c1[nH]cnc2ccccc12`, the growth inhibition in test [1] was 39%; in test [2], -1.55%; in test [3], 0.2%; in test [4], -7.3%; in test [5], 16.6%; in test [6], 14.7%.
As to `O=C(O)CCCCCCCCC(=O)c1cc(O)ccc1O`, the growth inhibition in test [1] is -5.3%; in test [2] it was 42.1%; in test [3], 35.7%; in test [4], -7.25%; in test [5], 20.4%; in test [6], 7.9%.
Regarding `CCOC1(C)OC2OC(COC(C)=O)C(OC(C)=O)C(OC(N)=O)C2O1` (stereo not given), the growth inhibition is -11.8% in test [1]; 0.05% in test [2]; -5.75% in test [3]; -34% in test [4]; -1.15% in test [5]; 15.2% in test [6].
As for `Cc1ccc(NC(=O)c2ccccc2N)cc1`, the growth inhibition in test [1] is -0.9%; in test [2], -8.5%; in test [3], -0.95%; in test [4] it was -16.8%; in test [5], -12.4%; in test [6] it was 18%.
`CCOC1Oc2ccccc2-c2nc(C)c(C#N)cc21` (stereo not given): the growth inhibition in test [1] is 1.65%; in test [2], 7.75%; in test [3], 15.9%; in test [4], -66.5%; in test [5], 15.8%; in test [6], 12.4%.
For `CCOCCOC(=O)Nc1ccc(C)c(NC(=O)OCCOCC)c1`, the growth inhibition in test [1] was -0.55%; in test [2] it was -18.8%; in test [3] it was 8.65%; in test [4] it was 4.45%; in test [5], 5.35%; in test [6], -4.8%.
For the compound `O=C(Nc1ccc(Cl)cc1[N+](=O)[O-])Oc1ccc(-c2ccccc2)cc1Cl`, the growth inhibition in test [1] is 99.5% (active); in test [2], 99.7% (active); in test [3], 99.7% (active); in test [4], 99% (active); in test [5], 99.4% (active); in test [6] it was 99.7% (active).
For `Cc1cc(C)c(Cc2c(C)cc(C)cc2C)c(C)c1`, the growth inhibition is 14.8% in test [1]; -25.6% in test [2]; 7.25% in test [3]; -2.85% in test [4]; 23.9% in test [5]; 13.9% in test [6].
As to `COc1ccc(C(=O)/C=C/c2ccc(OCC(=O)O)cc2)cc1`, the growth inhibition in test [1] is 22.6%; in test [2], 12.3%; in test [3], 18.1%; in test [4] it was 21.8%; in test [5] it was -5.75%; in test [6], 42.8%.
In the case of `CC(C)(O)CC(C)(c1ccccc1)c1ccccc1`, the growth inhibition in test [1] was -9.95%; in test [2] it was 0.75%; in test [3] it was -1.25%; in test [4], -39%; in test [5] it was -13.1%; in test [6] it was -15.2%.
With `CCOc1c(N=Nc2ccccc2C)c(C)nn1C(=S)SC`, the growth inhibition is -1.2% in test [1]; -2.2% in test [2]; -15.4% in test [3]; 23.8% in test [4]; -19.4% in test [5]; 15.7% in test [6].
As for `Cc1cc(N(CCC#N)CCC#N)ccc1/C=C1N=C(/C=C/c2ccccc2)OC(=O)N\1`, the growth inhibition in test [1] is 14.7%; in test [2] it was -5%; in test [3], 4.7%; in test [4] it was -10.1%; in test [5], 1.15%; in test [6], -13.7%.
On to `CC12CCC(=O)C=C1CCC1C2CCC2(C)C1CCC2(O)C(=O)Cn1c(=O)[nH]cc(F)c1=O` (stereo not given), for which the growth inhibition in test [1] is -0.8%; in test [2], -1.2%; in test [3], 5.75%; in test [4], 10.8%; in test [5] it was -1.2%; in test [6], 11.4%.
Consider `c1ccc2c(OCCSCCCCCCCCCCSCCOc3cccc4ccccc34)cccc2c1`, for which the growth inhibition is 18.9% in test [1]; -5.55% in test [2]; -2.25% in test [3]; 7.75% in test [4]; -3.6% in test [5]; -9.25% in test [6].
Regarding `COc1cccc(CCNc2ccncc2N)c1`, the growth inhibition in test [1] is -22%; in test [2], -23.7%; in test [3], -24.6%; in test [4] it was -52.2%; in test [5] it was -29.1%; in test [6], 12.9%.
Regarding `CC1(C(=O)O)CCCC2(C)c3ccc(O)cc3CCC12` (stereo not given), the growth inhibition was 37% in test [1]; 29.9% in test [2]; 61.2% in test [3]; -3% in test [4]; 61.1% in test [5]; 45% in test [6].
For the compound `O=C(NCCO)C(=O)NCCO`, the growth inhibition in test [1] was 5.25%; in test [2] it was -13.3%; in test [3], 5.7%; in test [4], -9.35%; in test [5], -2.55%; in test [6] it was 17.6%.
With `O=S(=O)(c1cccc(C(F)(F)F)c1)N(CCCCCN(S(=O)(=O)c1cccc(C(F)(F)F)c1)S(=O)(=O)c1cccc(C(F)(F)F)c1)S(=O)(=O)c1cccc(C(F)(F)F)c1`, the growth inhibition is -12.2% in test [1]; 2.95% in test [2]; 0.2% in test [3]; 21.3% in test [4]; 11.9% in test [5]; 10.2% in test [6].
Regarding `O=C1C(Br)=C(c2ccccc2)C(c2ccccc2)=C1c1ccccc1`, the growth inhibition in test [1] was 45.6%; in test [2] it was 25.9%; in test [3], 51%; in test [4], 21.9%; in test [5], 22.7%; in test [6] it was 55%.
With `O=c1ccnc2ccc3n[nH][nH]c3c12`, the growth inhibition in test [1] was -18.4%; in test [2], -20.2%; in test [3], -7.65%; in test [4] it was 3.55%; in test [5], -14.2%; in test [6] it was 1.1%.
